Assay results taken from PubChem BioAssay (NCATS).
Results filed as inconclusive are left out. Activity calls are given as the source filed them. Calls follow the shape of the dose curve; as a rule, active = well fitted curve in the direction sought with a large enough effect; inconclusive = small, poorly fitted or top-dose-only effect, or another doubt; inactive = no such curve, though single readings can be large; an effect the other way counts as inactive or inconclusive.

Columns and labels:
MCC-13 = assay: qHTS assay to identify novel small-molecules to repurpose for Merkel cell carcinoma treatment (AID 1296009); details: MCC and control cell lines, CellTiter-Glo viability, 72 h; series mostly up to 46 µM; also: nearly all actives have a fitted effect of over 60% in size
How it was run: (§1)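 Cell viability, measured as CellTiter-Glo luminescence, was normalized between DMSO and no-cell wells. The cells had been exposed to 8- or 11-point compound dilutions for 72 hr at 37 degree celsius.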

MKL-1 = assay: as above; details: MCC and control cell lines, CellTiter-Glo viability, 72 h; series mostly up to 46 µM
How it was run: as §1

MKL-2 = assay: as above; details: MCC and control cell lines, CellTiter-Glo viability, 72 h; series mostly up to 46 µM
How it was run: as §1

UISO = assay: as above; details: MCC and control cell lines, CellTiter-Glo viability, 72 h; series mostly up to 46 µM
How it was run: as §1

WaGa = assay: as above; details: MCC and control cell lines, CellTiter-Glo viability, 72 h; series mostly up to 46 µM
How it was run: as §1

C33A = assay: Primary qHTS to identify gynecologic anti-cancer compounds using libraries of approved drugs and bioactive compounds (AID 1345084); details: Gynecologic cancer cell panel viability, ATPlite luminescence, 48 h; series mostly up to 57.5 µM; also: nearly all actives have a fitted effect of over 55% in size
How it was run: (§2)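 Five-point cytotoxicity, 48 h drug exposure at 37 C, 5% CO2, on cells seeded 16 h beforehand. ATP content read by ATPlite luminescence.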

Es-2 = assay: as above; details: Gynecologic cancer cell panel viability, ATPlite luminescence, 48 h; series mostly up to 57.5 µM
How it was run: as §2

HeLa = assay: as above; details: Gynecologic cancer cell panel viability, ATPlite luminescence, 48 h; series mostly up to 57.5 µM
How it was run: as §2

Hek293T = assay: as above; details: Gynecologic cancer cell panel viability, ATPlite luminescence, 48 h, control line for the selectivity index; series mostly up to 57.5 µM
How it was run: as §2

JEG-3 = assay: as above; details: Gynecologic cancer cell panel viability, ATPlite luminescence, 48 h; series mostly up to 57.5 µM
How it was run: as §2

PA-1 = assay: as above; details: Gynecologic cancer cell panel viability, ATPlite luminescence, 48 h; series mostly up to 57.5 µM
How it was run: as §2

MCC-26 = assay: qHTS assay to identify novel small-molecules to repurpose for Merkel cell carcinoma treatment (AID 1296009); details: MCC and control cell lines, CellTiter-Glo viability, 72 h; series mostly up to 46 µM; also: nearly all actives have a fitted effect of over 60% in size
How it was run: as §1

NIH3T3 = assay: as above; details: MCC and control cell lines, CellTiter-Glo viability, 72 h; at 44.8 µM (top of the series) unless noted
How it was run: as §1

CAOV3 = assay: Primary qHTS to identify gynecologic anti-cancer compounds using libraries of approved drugs and bioactive compounds (AID 1345084); details: Gynecologic cancer cell panel viability, ATPlite luminescence, 48 h; series mostly up to 57.5 µM; also: nearly all actives have a fitted effect of over 55% in size
How it was run: as §2

CASKI = assay: as above; details: Gynecologic cancer cell panel viability, ATPlite luminescence, 48 h; series mostly up to 57.5 µM
How it was run: as §2

OV90 = assay: as above; details: Gynecologic cancer cell panel viability, ATPlite luminescence, 48 h; series mostly up to 57.5 µM
How it was run: as §2

SKOV3 = assay: as above; details: Gynecologic cancer cell panel viability, ATPlite luminescence, 48 h; series mostly up to 57.5 µM
How it was run: as §2

Tov-21-G = assay: as above; details: Gynecologic cancer cell panel viability, ATPlite luminescence, 48 h; series mostly up to 57.5 µM
How it was run: as §2

Measured: Potency
Potency is read from the fitted curve at half-maximal effect.

COc1cc2nc(-c3ccc(N4CCN(C)CC4)cc3)nc(NCCN3CCOCC3)c2cc1OC
active: MCC-13 9.35 µM | MKL-1 0.0235 µM | MKL-2 0.105 µM | UISO 0.118 µM | WaGa 0.118 µM | PA-1 15.8 µM
inactive: C33A | Es-2 | HeLa | Hek293T | JEG-3

COc1ccc(-c2oc3c(CC=C(C)C)c(OC4O[C@H](CO)[C@@H](O)[C@H](O)[C@@H]4O)cc(O)c3c(=O)c2OC2O[C@@H](C)[C@H](O)[C@@H](O)[C@@H]2O)cc1 (some centres undefined)
inactive: MCC-13 | MCC-26 | MKL-1 | WaGa

N#CC(=C(N)Sc1ccccc1N)C(C#N)=C(N)Sc1ccccc1N
active: UISO 1.05 µM
inactive: MCC-13 | MCC-26 | MKL-1 | WaGa

COC(=O)C1=CO[C@@H](O)[C@@H]2C(CO)=CC[C@@H]12
inactive: MCC-13 | MCC-26 | NIH3T3
active: MKL-2 9.35 µM

CC(C)(C)C(=O)Oc1ccc2c(c1)nc(NC(=O)c1cccc([N+](=O)[O-])c1)n2CCCO
inactive: MCC-13 | MKL-1 | MKL-2 | NIH3T3 | WaGa

CCOC(CN1C(=O)[C@](CC(=O)Nc2ccc(C)cc2)(NC(=O)Nc2ccc(C)cc2)c2ccccc21)OCC
inactive: MCC-13 | MCC-26 | MKL-1 | UISO | WaGa

O=C(CCc1ccc(O)cc1)c1c(O)cc(O)cc1O[C@@H]1O[C@H](CO)[C@H](O)[C@H](O)[C@H]1O
inactive: MCC-13 | MCC-26 | MKL-1 | UISO | WaGa

CC1(C)CCC(CN2CCN(c3ccc(C(=O)NS(=O)(=O)c4ccc(NCC5CCOCC5)c([N+](=O)[O-])c4)c(Oc4cnc5[nH]ccc5c4)c3)CC2)=C(c2ccc(Cl)cc2)C1
inactive: MCC-13 | MCC-26 | MKL-1 | UISO | WaGa | C33A | CAOV3 | CASKI | Es-2 | HeLa | Hek293T | OV90 | PA-1 | SKOV3 | Tov-21-G

O=C1c2c(O)cc(O)cc2O[C@H](c2cc(O)c(O)c(O)c2)[C@H]1O
inactive: MCC-13 | MCC-26 | UISO
active: WaGa 2.35 µM

Cc1nnc(C(C)C)n1C1C[C@H]2CC[C@@H](C1)N2CC[C@H](NC(=O)C1CCC(F)(F)CC1)c1ccccc1 (some centres undefined)
inactive: MCC-13 | MKL-1 | MKL-2 | NIH3T3 | UISO | WaGa

Cc1nc(N)sc1-c1ccnc(Nc2ccc(N3CCOCC3)cc2)n1
active: Es-2 10 µM | HeLa 2.51 µM | OV90 15.8 µM | PA-1 8.91 µM | SKOV3 8.91 µM | Tov-21-G 14.1 µM
inactive: MCC-26 | MKL-2

CC(=O)Nc1ccc([C@H](C)C(=O)Nc2ncc(C(C)C)s2)cc1
inactive: CAOV3 | JEG-3 | SKOV3
active: MKL-2 9.35 µM | UISO 7.43 µM | C33A 20 µM | Es-2 14.1 µM | Hek293T 15.8 µM | PA-1 22.4 µM

CC(C)(C(=O)NCC(F)(F)C(F)(F)F)C(=O)N[C@@H]1C(=O)Nc2ccccc2-c2ccccc21
inactive: MCC-13 | NIH3T3

CCCCCNC(=O)N1CCC(CN(Cc2ccc(Cl)cc2)Cc2ccc([N+](=O)[O-])s2)C1 (centres undefined)
inactive: MCC-13 | MKL-1 | UISO | WaGa

COc1ccc(C2CC(c3ccccc3)=NN2c2ccc(S(N)(=O)=O)cc2)cc1 (centres undefined)
inactive: MCC-13 | MKL-1 | MKL-2 | WaGa | C33A | CASKI | Es-2 | HeLa | Hek293T | JEG-3 | OV90 | PA-1 | SKOV3 | Tov-21-G

NS(=O)(=O)c1cccc2c1C(=O)c1cccc(O)c1C2=O
active: MKL-1 0.132 µM | MKL-2 0.264 µM | UISO 0.662 µM | WaGa 0.132 µM

CC1=C(/C=C/C(C)=C/C=C/C(C)=C/C(=O)Nc2ccc(O)cc2)C(C)(C)CCC1
active: MKL-1 26.6 µM | MKL-2 10.6 µM | UISO 9.44 µM | WaGa 23.7 µM | C33A 7.94 µM | Hek293T 20 µM | OV90 31.6 µM | PA-1 4.47 µM | Tov-21-G 20 µM

C=CCc1ccc(O)c(-c2ccc(O)c(CC=C)c2)c1
inactive: MCC-13 | WaGa

CC(C)OC(=O)C(C)(C)Oc1ccc(C(=O)c2ccc(Cl)cc2)cc1
inactive: C33A | CASKI | HeLa | JEG-3 | OV90 | PA-1 | SKOV3 | Tov-21-G

CO[C@H]1C[C@@H]2CC[C@@H](C)[C@@](O)(O2)C(=O)C(=O)N2CCCC[C@@H]2C(=O)O[C@H]([C@H](C)C[C@@H]2CC[C@H](OCCO)[C@H](OC)C2)CC(=O)[C@H](C)C=C(C)[C@@H](O)[C@@H](OC)C(=O)[C@H](C)C[C@H](C)C=CC=CC=C1C
active: UISO 0.833 µM
inactive: MCC-13 | MKL-2

CO[C@H]1C=CO[C@@]2(C)Oc3c(C)c(O)c4c(O)c(c5c(c4c3C2=O)NC2(CCN(CC(C)C)CC2)N=5)=NC(=O)C(C)=CC=C[C@H](C)[C@H](O)[C@@H](C)[C@@H](O)[C@@H](C)[C@H](OC(C)=O)[C@H]1C
inactive: C33A | CASKI | Es-2 | HeLa | Hek293T | JEG-3 | OV90 | PA-1 | SKOV3 | Tov-21-G

CC(C)OC(=O)CCCC=CC[C@@H]1[C@H](C=C[C@@H](O)COc2cccc(C(F)(F)F)c2)[C@H](O)C[C@@H]1O
inactive: MKL-1

O=c1[nH]cnc2c1ncn2[C@H]1CC[C@@H](CO)O1
inactive: C33A | CASKI | Es-2 | HeLa | Hek293T | JEG-3 | OV90 | PA-1 | SKOV3 | Tov-21-G

Cc1c(NC(=O)c2ccc(C(C)(C)C)cc2)cccc1-c1cn(C)c(=O)c(Nc2ccc(C(=O)N3CCOCC3)cc2)n1
inactive: MCC-13 | MKL-1 | MKL-2 | WaGa | C33A | CASKI | Es-2 | HeLa | Hek293T | JEG-3 | OV90 | PA-1 | SKOV3 | Tov-21-G

CO[C@@H](C(=O)N1Cc2[nH]nc(NC(=O)c3ccc(N4CCN(C)CC4)cc3)c2C1)c1ccccc1
inactive: MKL-2 | UISO

CC(C)n1nc(-c2ccc3oc(N)nc3c2)c2c(N)ncnc21
active: UISO 0.0264 µM | CASKI 2.24 µM | HeLa 12.6 µM | Hek293T 0.316 µM | OV90 0.316 µM | Tov-21-G 0.316 µM

Cc1ccn(-c2ccc(-c3ncco3)cc2)c(=O)c1-c1ccc2nc(N)ncc2c1
active: PA-1 11.2 µM | SKOV3 3.55 µM | Tov-21-G 11.2 µM
inactive: MCC-13 | MKL-1 | WaGa | CAOV3 | HeLa | Hek293T | JEG-3 | OV90

CN(C)Cc1cccc(N=C(c2ccccc2)c2c(O)[nH]c3cc(C(=O)N(C)C)ccc23)c1
inactive: MCC-13 | MKL-1 | WaGa

CN(C)C1CCN(C(=O)c2ccc(NC(=O)Nc3nc(N4CCOCC4)nc(N4CCOCC4)n3)cc2)CC1
active: MCC-26 0.833 µM | MKL-1 0.132 µM | MKL-2 0.296 µM | UISO 0.0264 µM | WaGa 0.105 µM | C33A 0.178 µM | CASKI 0.141 µM | Es-2 0.794 µM | HeLa 0.794 µM | Hek293T 0.891 µM | OV90 0.141 µM | SKOV3 0.1 µM

Nc1nc(F)nc2c1ncn2[C@@H]1O[C@H](COP(=O)(O)O)[C@@H](O)[C@H]1O
active: UISO 13.2 µM | WaGa 14.8 µM
inactive: MCC-26

CN1CCN(CCOc2cc(OC3CCOCC3)c3c(Nc4c(Cl)ccc5c4OCO5)ncnc3c2)CC1
active: SKOV3 3.55 µM | Tov-21-G 2.24 µM
inactive: MKL-1 | MKL-2 | UISO | WaGa | Es-2 | HeLa | Hek293T | JEG-3

Clc1cc(Cl)cc(CNc2ncncc2-c2ccc3c(c2)OCO3)c1
inactive: MCC-13 | MKL-2

CC(C)(C)Cn1c(N)nc2ccc(-c3[nH]c(C(C)(C)C)nc3-c3ccc(F)cc3)nc21
inactive: MCC-26 | MKL-1 | MKL-2 | C33A | Es-2 | HeLa | JEG-3 | PA-1 | Tov-21-G

O=C(NOCC(O)CO)c1cc(Br)c(F)c(F)c1Nc1ccc(I)cc1F (centres undefined)
inactive: MCC-26 | MKL-1 | MKL-2 | UISO | WaGa

COc1ccc(C2Sc3ccccc3N(CCN(C)C)C(=O)C2OC(C)=O)cc1 (centres undefined)
inactive: C33A | CASKI | Es-2 | HeLa | Hek293T | JEG-3 | OV90 | PA-1 | Tov-21-G
